Data on 7 molecules can be found in PubChem BioAssay (Tox21).

Structures are written as SMILES. Unmarked numbers belong to inactive results. Records with an inconclusive call do not appear. Activity calls are given as the source filed them. Unless noted, calls come from the whole dose curve; as a rule, active = well fitted curve in the direction sought with a large enough effect in the repeat runs; inconclusive = weak or mixed curves; inactive = no such curve, though single readings can be large; an effect the other way counts as inactive or inconclusive.

Experiment [1] can be described thus: qHTS assay for small molecules that induce genotoxicity in human embryonic kidney cells expressing luciferase-tagged ATAD5 (AID 651632). Note: nearly all actives have a fitted effect of over 15% in size. In outline:
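HEK293T cells carrying a luciferase reporter tagged to ATAD5 were exposed to compound or DMSO vehicle for 16 hr at 37C, 5% CO2. Amplite was added, and after 30 min at room temperature luciferase activity was read as a marker of ATAD5 induction.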
Background: qHTS replaces the single test concentration by a dilution series.

Experiment [2] is described as follows: qHTS assay for small molecule agonists of the p53 signaling pathway - cell viability (AID 651633; calls by dose curve;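 note: p53RE-bla HCT reporter cells with a stable beta-lactamase p53 reporter; series mostly up to about 83 µM; nearly all actives have a fitted effect of over 30% in size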). In outline: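 p53RE-bla cells were treated with compound for 16 hours at 37 C. Cytotoxicity was then measured as CellTiter-Glo luminescence after 30 min at room temperature.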
A short description of experiment [3]: qHTS assay for small molecules that induce genotoxicity in human embryonic kidney cells expressing luciferase-tagged ATAD5 - cell viability (AID 651634; calls by dose curve; note: nearly all actives have a fitted effect of over 25% in size). In outline:
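HEK293T cells expressing luciferase-tagged ATAD5 were exposed to compound or DMSO for 15.5 hr at 37C, 5% CO2. Viability was then read as live-cell protease activity by CellTiter-Fluor fluorescence after 30 min at 37C.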

Experiment [4] is described as follows: qHTS assay for small molecule disruptors of the mitochondrial membrane potential - cell viability (AID 720634; calls by dose curve;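 note: human HepG2 liver cancer cells; series mostly up to about 83 µM; nearly all actives have a fitted effect of over 20% in size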). In outline:
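HepG2 cells seeded overnight at 37 C, then exposed to compound or DMSO for 1 hr at 37 C, 5% CO2. m-MPI dye added, then CellTiter-Glo for 30 min at room temperature; viability read as ATP luminescence.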

Experiment [5] is described as follows: qHTS assay for small molecule disruptors of the mitochondrial membrane potential (AID 720635). Note: potency is the fitted concentration of half-maximal effect. Summed up:
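HepG2 cells exposed to compound 1 hr at 37C, then Mito-MPS dye 30 min. Ratio read of aggregate (540/590 nm) versus monomer (490/535 nm) fluorescence.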

Experiment [6] can be described thus: qHTS assay to test for compound auto fluorescence at 590 nm (red) in HepG2 cells (AID 720674). In outline: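 HepG2 cells, 2,000 per well in MEM with 10% FBS, attached overnight at 37 C, then got 23 nL compound or DMSO. After 1 hr at 37 C, 5% CO2, red fluorescence was read at 540/590 nm against Rose Bengal sodium as reference.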
A short description of experiment [7]: qHTS assay to test for compound auto fluorescence at 460 nm (blue) in HEK293 cells (AID 720678). In outline:
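Intrinsic compound fluorescence is recorded in live HEK293 cultures after overnight incubation at 37C, 5% CO2, using excitation 405 nm and emission 460 nm. Values are referenced to triamterene.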

The nature of experiment [8]: qHTS assay to test for compound auto fluorescence at 590 nm (red) in HEK293 cells (AID 720679). In outline: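 Red autofluorescence, HEK293 cells: 2,000 cells/well; attach 4-5 hr 37C; add 23 nL cpd or DMSO; incubate o/n 37C 5% CO2; read Ex540/Em590; Rose Bengal sodium reference.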
Experiment [9] can be described thus: qHTS assay to test for compound auto fluorescence at 535 nm (green) in HEK293 cells (AID 720680).
A short description of experiment [10]: qHTS assay to test for compound auto fluorescence at 460 nm (blue) in HEK293 cell free culture (AID 720681). In outline: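 Compounds were added to cell-free DMEM with 10% FBS and fluorescence read directly. The blue channel used 405 nm excitation and 460 nm emission, with triamterene as the reference fluorophore.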
Experiment [11] is described as follows: qHTS assay to test for compound auto fluorescence at 535 nm (green) in HEK293 cell free culture (AID 720682). In outline:
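Read-out: 485/535 nm fluorescence intensity, calibrated against fluorescein. Medium only (DMEM + 10% FBS, no cells); test compound or DMSO vehicle added by pintool before plate reading.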

Experiment [12] can be described thus: qHTS assay to test for compound auto fluorescence at 590 nm (red) in HEK293 cell free culture (AID 720683). In outline:
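Cell-free wells of DMEM with 10% FBS received compound, and intrinsic fluorescence was read at excitation/emission 540/590 nm. Values expressed as equivalence to Rose Bengal sodium.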

The nature of experiment [13]: qHTS assay to test for compound auto fluorescence at 460 nm (blue) in HepG2 cell free culture (AID 720685). In outline:
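Compound (23 nL) or DMSO pinned into cell-free MEM with 10% FBS; blue fluorescence read at 405/460 nm excitation/emission, expressed as auto-fluorescence equivalency to triamterene.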

Experiment [14] is described as follows: qHTS assay to test for compound auto fluorescence at 535 nm (green) in HepG2 cell free culture (AID 720686).
Experiment [15] in a line: qHTS assay to test for compound auto fluorescence at 460 nm (blue) in HepG2 cells (AID 720687). Summed up: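 HepG2 cells in MEM with 10% FBS, attached overnight at 37 C, were exposed to compound or DMSO for 1 hr at 37 C, 5% CO2. Blue fluorescence was read at 405/460 nm, with triamterene as reference fluorophore.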
For experiment [16], the target named is Glucocorticoid receptor (Homo sapiens) (UniProt P04150). In words: qHTS assay to identify small molecule agonists of the glucocorticoid receptor (GR) signaling pathway (AID 720691; active = well fitted activation curve with a large enough effect in the signal ratio in the repeat runs, not every such curve was filed as active; the % refers to the signal ratio). Summed up: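 GR-bla HeLa cells (beta-lactamase reporter under glucocorticoid response element) were plated 4 h at 37 C/5% CO2, given compounds in DMSO, and incubated 18 h at 37 C. LiveBLAzer B/G FRET substrate was added for 2 h at room temperature, then fluorescence intensity read.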

The target is the same in experiment [17]. In words: qHTS assay to identify small molecule antagonists of the glucocorticoid receptor (GR) signaling pathway (AID 720692; active = well fitted inhibition curve with a large enough effect in the signal ratio in the repeat runs, not every such curve was filed as active; the % refers to the signal ratio; note: potency is the fitted concentration of half-maximal effect). Summed up:
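GR-bla HeLa cells (beta-lactamase reporter under glucocorticoid response element) were pre-plated 4 h at 37 C, treated with compounds plus 5 nM dexamethasone (final) for 18 h, then read by LiveBLAzer B/G FRET fluorescence after 2 h.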

Experiment [18] can be described thus: qHTS assay to test for compound auto fluorescence at 590 nm (red) in HepG2 cell free culture (AID 720684). Summed up:
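Compound was pinned into wells holding MEM with 10% FBS and no cells, and red fluorescence was read at Ex/Em 540/590 nm. Signal is expressed as auto fluorescence equivalency relative to Rose Bengal sodium.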

Experiment [19] can be described thus: qHTS assay to test for compound auto fluorescence at 535 nm (green) in HepG2 cells (AID 720675).

Glucocorticoid receptor (Homo sapiens), sequence (P04150 whole entry, looked up): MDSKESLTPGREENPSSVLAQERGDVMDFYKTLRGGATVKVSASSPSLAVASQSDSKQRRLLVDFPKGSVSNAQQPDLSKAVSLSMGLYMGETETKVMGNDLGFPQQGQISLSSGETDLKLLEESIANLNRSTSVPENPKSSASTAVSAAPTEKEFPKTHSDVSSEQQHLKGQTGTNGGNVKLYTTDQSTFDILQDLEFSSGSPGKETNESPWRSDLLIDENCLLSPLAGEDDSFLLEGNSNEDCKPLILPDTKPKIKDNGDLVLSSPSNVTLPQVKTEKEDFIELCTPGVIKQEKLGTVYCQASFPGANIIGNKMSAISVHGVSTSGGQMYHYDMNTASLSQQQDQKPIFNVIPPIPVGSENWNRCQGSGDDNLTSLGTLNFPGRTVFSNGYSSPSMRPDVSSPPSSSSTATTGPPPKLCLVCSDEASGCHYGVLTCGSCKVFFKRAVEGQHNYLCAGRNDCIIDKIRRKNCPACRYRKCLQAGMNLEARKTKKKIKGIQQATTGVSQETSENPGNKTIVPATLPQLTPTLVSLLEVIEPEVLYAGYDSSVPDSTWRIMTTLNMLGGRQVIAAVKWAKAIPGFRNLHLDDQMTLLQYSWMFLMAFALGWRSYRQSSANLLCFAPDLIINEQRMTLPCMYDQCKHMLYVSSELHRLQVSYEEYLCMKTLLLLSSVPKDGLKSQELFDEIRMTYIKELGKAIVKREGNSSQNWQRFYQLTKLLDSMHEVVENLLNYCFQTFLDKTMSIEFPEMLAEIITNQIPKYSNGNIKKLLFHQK

In the case of `O=C(c1ccccc1)c1ccc(O)cc1`, the Potency entry in experiment [1], in [2], in experiment [3], in [7], in [10] and in [13] was “inactive” each time. Further, the Potency entry in experiment [15], in [16] and in experiment [17] was “inactive” in each case. The outcome in [4], in experiment [6], in [8], in experiment [9], in experiment [11] and in experiment [12] was inactive. For the same molecule, the molecule was classed as inactive in experiment [14]. In addition, the Potency in [5] is 27.6 µM (active).
As to `CC(C)COC(=O)c1ccc(O)cc1`, the Potency result in experiment [1], in [2], in experiment [3], in [7], in [10] and in experiment [13] was “inactive” throughout. Besides, the Potency entry in experiment [15] and in experiment [16] was “inactive” throughout. Further, the Potency in experiment [5] is 12.2 µM (active). Also, the result in [6], in experiment [8], in experiment [9], in experiment [11], in experiment [12] and in [18] was inactive. Further, the result in [14] was inactive.
On to `O=C(O)CNC(=O)c1ccccc1I`, for which the Potency result in experiment [1], in [2], in experiment [3], in experiment [7], in [10] and in experiment [13] was “inactive” throughout. Besides, the Potency result in [15], in [16] and in experiment [17] was “inactive” each time. Besides, the result in [4], in [6], in experiment [19], in [8], in experiment [9] and in experiment [11] was inactive. The call in experiment [12], in experiment [18] and in experiment [14] was inactive.
`O=C1[C@@H]2[C@H]3CC[C@H](C3)[C@@H]2C(=O)N1CCCCN1CCN(c2ncccn2)CC1`: the Potency entry in experiment [1], in [2], in [5], in [7], in experiment [13] and in experiment [15] was “inactive” in each case. In addition, the Potency result in experiment [16] and in experiment [17] was “inactive” each time. Besides, the molecule was called inactive in experiment [4], in [6], in [19], in [8], in [9] and in [11]. Further, the result in experiment [12], in [18] and in experiment [14] was inactive.
With `COC(C)(C)OC`, the Potency entry in experiment [1], in [2], in [3], in experiment [7], in experiment [13] and in [15] was “inactive” each time. Also, the molecule was classed as inactive in experiment [4], in experiment [6], in experiment [19], in [8], in [9] and in experiment [11]. Also, the result in [12], in experiment [18] and in [14] was inactive.
In the case of `COc1ccc(/C=C/C(=O)c2ccc(OC)cc2OC)cc1`, the Potency entry in [1], in experiment [2], in experiment [7], in experiment [10], in experiment [13] and in [15] was “inactive” throughout. The Potency entry in experiment [16] is “inactive”. Besides, the molecule was classed as inactive in [4], in [6], in experiment [19], in experiment [8], in [9] and in experiment [11]. For the same molecule, the molecule was classed as inactive in experiment [12], in experiment [18] and in [14]. The Potency in experiment [5] was 13.3 µM (active).
`CCCCCCCC/C=C\CCCCCCCC(=O)OCCO`: the Potency entry in [1], in experiment [2], in [3], in experiment [5], in [7] and in experiment [10] was “inactive” in each case. The Potency result in experiment [13], in experiment [15] and in experiment [16] was “inactive” throughout. The call in experiment [4], in experiment [6], in [19], in experiment [8], in experiment [9] and in experiment [11] was inactive. Moreover, the molecule was classed as inactive in experiment [12] and in [14]. Further, in experiment [17], the Potency is 57.8 µM (active).
